Whole data set: some 16,000 sequences, median “e-score” near -0.044, cut for the highest 2% near 0.38. This excerpt belongs to a sample that is enriched for the highest values.

The assay concerns the target T1, GST-NbGlk1(82-244) (Nicotiana benthamiana).
T1 chain: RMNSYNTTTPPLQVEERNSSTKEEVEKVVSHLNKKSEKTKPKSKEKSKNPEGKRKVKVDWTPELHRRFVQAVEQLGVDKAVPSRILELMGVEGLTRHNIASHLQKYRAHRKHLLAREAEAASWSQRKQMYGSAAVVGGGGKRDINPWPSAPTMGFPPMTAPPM
Kind of assay: protein-binding microarray; NbGlk1 is a Golden2-like transcription factor of Nicotiana benthamiana; high values mean tight binding. To be noted: protein: recombinant; tags: GST (pTH6838); dsDNA, one strand shown.
Regarding AATCTAGT, the binding signal came to 0.421 ± 0.0336 E-score.

As to AATCGTGG, the binding signal came to 0.286 ± 0.072 E-score.

ATAATCAA: the binding signal worked out at 0.216 ± 0.00752 E-score.

Regarding AAAATTAC, the binding signal turned out to be 0.203 ± 0.0427 E-score.

On to AGATTGCG, for which the binding signal was determined as 0.4943 ± 0.000727 E-score.

Turning to AGTGAAAT, the binding signal was found to be 0.208 ± 0.0317 E-score.

In the case of AAATCGAA, the binding signal amounted to 0.329 ± 0.0505 E-score.

Turning to ATACGAGA, the binding signal was 0.231 ± 0.0125 E-score.

Take AATATATT: the binding signal came to 0.285 ± 0.0974 E-score.

ACCAAATC: the binding signal came to 0.406 ± 0.00414 E-score.

In the case of ATCGGAGA, the binding signal is 0.249 ± 0.0227 E-score.

As to AAGAAAAT, the binding signal was found to be 0.34 ± 0.023 E-score.

As for ATTTTCAC, the binding signal is 0.34 ± 0.0212 E-score.

Consider AAATATTA, for which the binding signal was found to be 0.313 ± 0.0186 E-score.

Turning to AAAATAAA, the binding signal was found to be 0.218 ± 0.15 E-score.

Take AACGATAT: the binding signal was determined as 0.29 ± 0.015 E-score.

Take AAATACGC: the binding signal came to 0.2039 ± 0.00167 E-score.

As for CAATCTTA, the binding signal worked out at 0.304 ± 0.0126 E-score.

For the sequence ATATTCCC, the binding signal was 0.393 ± 0.0225 E-score.

Consider AATCCACG, for which the binding signal is 0.406 ± 0.0241 E-score.

Take AAATTCCC: the binding signal came out at 0.294 ± 0.0591 E-score.

For the sequence ATTGTGCG, the binding signal was found to be 0.2 ± 0.0823 E-score.

Regarding AATATATA, the binding signal is 0.27 ± 0.0135 E-score.

On to AATCCGGC, for which the binding signal is 0.3885 ± 0.00169 E-score.

Regarding CAAATCAG, the binding signal is 0.268 ± 0.0183 E-score.

ATAGATCC: the binding signal was found to be 0.21 ± 0.00109 E-score.

Regarding AAAAATCT, the binding signal is 0.4495 ± 0.00385 E-score.

Consider ATGATTAC, for which the binding signal was 0.302 ± 0.0176 E-score.

AGATTCCT: the binding signal worked out at 0.4552 ± 0.00311 E-score.

On to AATCAACG, for which the binding signal amounted to 0.247 ± 0.00961 E-score.

Regarding AATTTGCG, the binding signal came out at 0.223 ± 0.0644 E-score.

Turning to ATCTGATC, the binding signal worked out at 0.329 ± 0.0755 E-score.

On to ATTCGGTA, for which the binding signal stood at 0.241 ± 0.0544 E-score.

In the case of ATCTTTCC, the binding signal worked out at 0.218 ± 0.0881 E-score.

With ATTCTCCG, the binding signal amounted to 0.338 ± 0.0548 E-score.

AAATCCGG: the binding signal was 0.441 ± 0.0267 E-score.

Regarding AGCGATCG, the binding signal stood at 0.204 ± 0.00262 E-score.

AAATAGAT: the binding signal is 0.264 ± 0.0472 E-score.

Take ATATCGCC: the binding signal is 0.333 ± 0.0165 E-score.

With AATCGAAG, the binding signal is 0.285 ± 0.0157 E-score.

For the sequence ATCGTAAT, the binding signal amounted to 0.375 ± 0.0645 E-score.

In the case of CAGATCTC, the binding signal was 0.423 ± 0.0294 E-score.

Take ATTCCTAA: the binding signal was found to be 0.236 ± 0.0111 E-score.

As for ATCCCACA, the binding signal was 0.234 ± 0.0752 E-score.

As for ACCGGATC, the binding signal turned out to be 0.21 ± 0.0564 E-score.

For AGACAGAT, the binding signal was 0.222 ± 0.0932 E-score.

Turning to ATATTCGC, the binding signal is 0.321 ± 0.0229 E-score.

AAGGATTA: the binding signal was 0.278 ± 0.0334 E-score.

On to ACGAAGAT, for which the binding signal worked out at 0.31 ± 0.00598 E-score.

Regarding ACGATTCT, the binding signal came to 0.362 ± 0.0226 E-score.

On to ATCCCAAT, for which the binding signal is 0.201 ± 0.0789 E-score.

For the sequence AACGATTC, the binding signal is 0.214 ± 0.0649 E-score.

On to AAGCGGAT, for which the binding signal turned out to be 0.227 ± 0.0367 E-score.

On to ATCTCTAG, for which the binding signal worked out at 0.294 ± 0.0244 E-score.

With AATCGTTG, the binding signal stood at 0.203 ± 0.0845 E-score.

For the sequence ATAGATTC, the binding signal came out at 0.437 ± 0.0195 E-score.

Consider ATGGATTA, for which the binding signal amounted to 0.326 ± 0.0123 E-score.

On to AATCCACT, for which the binding signal came out at 0.364 ± 0.0439 E-score.

For the sequence ATCAGAAG, the binding signal turned out to be 0.24 ± 0.0447 E-score.

In the case of ACGGATTC, the binding signal was determined as 0.405 ± 0.00859 E-score.

For ATCTCTCG, the binding signal came out at 0.231 ± 0.0608 E-score.

ATGATTCC: the binding signal was found to be 0.306 ± 0.0505 E-score.

For ACAATATC, the binding signal was 0.3871 ± 0.00293 E-score.

For ACTAAAAT, the binding signal amounted to 0.281 ± 0.0324 E-score.

Regarding AGGATCTG, the binding signal was found to be 0.337 ± 0.025 E-score.

On to ATCCGTGA, for which the binding signal worked out at 0.236 ± 0.116 E-score.

With ACAAATAT, the binding signal was 0.313 ± 0.0317 E-score.

For the sequence ATCTCCAT, the binding signal was 0.335 ± 0.0406 E-score.

On to ATTTTCGA, for which the binding signal came to 0.266 ± 0.0802 E-score.

As for AATTCTCT, the binding signal was determined as 0.225 ± 0.0473 E-score.

Consider ATCTAAAA, for which the binding signal is 0.244 ± 0.06 E-score.

For AGATTCGA, the binding signal stood at 0.389 ± 0.00837 E-score.

As for AATCCTCA, the binding signal was 0.376 ± 0.0245 E-score.

As to AATCACCG, the binding signal worked out at 0.281 ± 0.0154 E-score.

As to ACAGTATA, the binding signal was 0.203 ± 0.12 E-score.

Turning to ATTCCGGA, the binding signal was 0.232 ± 0.0263 E-score.

Take AATCTAGG: the binding signal came out at 0.4332 ± 0.00364 E-score.

ATCCCCGC: the binding signal stood at 0.2 ± 0.0376 E-score.

As for AATTTCAT, the binding signal came out at 0.238 ± 0.0823 E-score.

Turning to ATCCGGGG, the binding signal was determined as 0.279 ± 0.0126 E-score.

As for ATCTGAAT, the binding signal was determined as 0.319 ± 0.0412 E-score.

In the case of ACGATATC, the binding signal turned out to be 0.444 ± 0.0119 E-score.

As to ATTCCCCG, the binding signal is 0.32 ± 0.0628 E-score.

In the case of ATATCCGA, the binding signal worked out at 0.4021 ± 0.00123 E-score.

As for AGATCCAA, the binding signal amounted to 0.262 ± 0.127 E-score.

With ATCCGGAT, the binding signal came out at 0.422 ± 0.0228 E-score.

For the sequence AGGAAATC, the binding signal is 0.4891 ± 0.000893 E-score.

As for AGAGATTA, the binding signal is 0.298 ± 0.025 E-score.

With AAAAGAAT, the binding signal was found to be 0.267 ± 0.0274 E-score.

For ATAGAGAA, the binding signal is 0.231 ± 0.0678 E-score.

Consider AGTATCGG, for which the binding signal turned out to be 0.202 ± 0.042 E-score.

Turning to CAATCGCG, the binding signal worked out at 0.2571 ± 0.00241 E-score.

On to ATCCTAGA, for which the binding signal was determined as 0.263 ± 0.0827 E-score.

With AAATCAGG, the binding signal came to 0.365 ± 0.0118 E-score.

Take ATCTCCCC: the binding signal was 0.301 ± 0.0229 E-score.

For the sequence AATCTACG, the binding signal turned out to be 0.38 ± 0.0162 E-score.

ATTTATTA: the binding signal was determined as 0.249 ± 0.00743 E-score.

As for ATTTGTAA, the binding signal came out at 0.266 ± 0.0497 E-score.

Consider CAAATCTC, for which the binding signal was 0.426 ± 0.0426 E-score.

As for CAATCTGC, the binding signal came out at 0.305 ± 0.0551 E-score.

ATTCCCGA: the binding signal is 0.333 ± 0.0675 E-score.

For the sequence AATCTGCT, the binding signal was found to be 0.37 ± 0.0413 E-score.

For AGATTCTC, the binding signal amounted to 0.4901 ± 0.00333 E-score.

ATAATCTC: the binding signal was 0.346 ± 0.064 E-score.

For the sequence ATTTCCGG, the binding signal was 0.295 ± 0.0475 E-score.

AAAGGATT: the binding signal was 0.372 ± 0.061 E-score.

With ATTCTCGG, the binding signal worked out at 0.229 ± 0.0773 E-score.

Consider AGAATTCT, for which the binding signal was determined as 0.299 ± 0.0757 E-score.

For AAATGGAT, the binding signal is 0.235 ± 0.0673 E-score.

For AAATCATT, the binding signal was 0.223 ± 0.00449 E-score.

Values taken from publication PMC5836133, “The intracellular immune receptor Rx1 regulates the DNA-binding activity of a Golden2-like transcription factor”.
